# From PubChem BioAssay (NCI)
# This is part of a sample that, as a whole, favours compounds with a hit. Of some 79,000 tested, about 15% had one in any assay. A number with no mark means an inactive call. Active and inactive are the calls of the source. No stated cut-off is given here; in the data, active means growth inhibition above about 70%; inactive means the rest.
# Key:
# [1] = NCI Yeast Anticancer Drug Screen. Data for the rad52 strain (AID 147);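 further: 0% = growth of vehicle-treated control cultures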; conditions: S. cerevisiae rad52 mutant growth inhibition, hits give high values
# Outline: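 DNA repair-defective yeast; compound exposure; growth scored against vehicle controls.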
# [2] = NCI Yeast Anticancer Drug Screen. Data for the wt1 strain (AID 149);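 further: 0% = growth of vehicle-treated wt1 cultures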; conditions: S. cerevisiae wt1 strain (SPY 50644) growth inhibition, hits give high values
# Outline: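 wt1 yeast, compound-treated; % growth inhibition vs vehicle control.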
# [3] = NCI Yeast Anticancer Drug Screen. Data for the mgt1 strain (AID 153); conditions: S. cerevisiae mgt1 mutant growth inhibition, hits give high values
# Outline: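 Growth inhibition relative to vehicle controls was scored for the mgt1 yeast strain after compound exposure.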
# [4] = NCI Yeast Anticancer Drug Screen. Data for the rad50 strain (AID 155);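 further: 0% = growth of vehicle-only cultures of the same strain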; conditions: S. cerevisiae rad50 strain growth inhibition, hits give high values
# Outline: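 Genetically altered yeast (DNA repair pathway); compound treatment; growth inhibition vs vehicle ctrl.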
# [5] = NCI Yeast Anticancer Drug Screen. Data for the mec2-1 strain (AID 157); conditions: S. cerevisiae mec2-1 strain, hits give high values
# Outline: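 Growth inhibition is read against vehicle-treated controls after compound exposure of the mec2-1 yeast strain, which is defective in DNA damage repair or cell cycle control.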
# [6] = NCI Yeast Anticancer Drug Screen. Data for the rad14 strain (AID 159);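 further: 0% = growth of vehicle-treated control cultures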; conditions: S. cerevisiae rad14 strain growth inhibition, hits give high values
# Outline: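 Test compounds were applied to a repair-deficient yeast strain. Its growth was then compared with that of cultures given vehicle alone, and inhibition was expressed relative to those controls.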
# [7] = NCI Yeast Anticancer Drug Screen. Data for the sgs1 mgt1 strain (AID 161);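 further: 0% = growth of cultures given vehicle only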; conditions: S. cerevisiae sgs1 mgt1 strain, hits give high values
# Outline: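 Yeast cells carrying a defined DNA-repair defect were exposed to test compounds. Growth inhibition was measured relative to vehicle-treated controls.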
# [8] = NCI Yeast Anticancer Drug Screen. Data for the CLN2oe strain (AID 163);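 further: 0% = growth of vehicle-only control cultures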; conditions: S. cerevisiae CLN2oe strain, hits give high values
# Outline: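 Compound-treated yeast; growth vs vehicle ctrl = % inhibition. Genetically altered strain (cell-cycle control).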
# [9] = NCI Yeast Anticancer Drug Screen. Data for the cln2 rad14 strain (AID 165);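 further: 0% = growth equal to vehicle treated cultures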; conditions: S. cerevisiae cln2 rad14 strain, hits give high values
# Outline: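 Growth inhibition, relative to vehicle-treated controls, is the read-out. The test organism is a yeast strain with defined genetic alterations, cln2 rad14.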
# [10] = NCI Yeast Anticancer Drug Screen. Data for the bub3 strain (AID 167); conditions: S. cerevisiae bub3 mutant strain, hits give high values
# Outline: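 Yeast carrying a defined mutation is treated with each compound, and growth is compared with that of vehicle-exposed cells to give inhibition.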
# [11] = NCI Yeast Anticancer Drug Screen. Data for the wt2 strain (AID 169);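 further: 0% = growth of vehicle-treated yeast cultures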; conditions: S. cerevisiae wt2 strain growth inhibition, hits give high values
# Outline: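 Compound exposure of yeast; growth compared with vehicle controls; inhibition reported.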
# [12] = NCI Yeast Anticancer Drug Screen. Data for the mlh1 strain (AID 171);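 further: 0% = growth of vehicle-treated control cultures of the same strain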; conditions: S. cerevisiae mlh1 strain growth inhibition, hits give high values
# Outline: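 Compounds are applied to a genetically altered yeast strain, and its growth is compared with that of vehicle-treated cultures to give percent inhibition.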
# [13] = NCI Yeast Anticancer Drug Screen. Data for the sgs1 strain (AID 173);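 further: 0% = growth of vehicle-only control cultures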; conditions: S. cerevisiae sgs1 mutant, hits give high values
# Outline: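 Compounds applied to genetically altered yeast; growth compared with vehicle-treated cultures to give % inhibition.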
# [14] = NCI Yeast Anticancer Drug Screen. Data for the mlh1 rad18 strain (AID 175); conditions: S. cerevisiae mlh1 rad18 strain growth inhibition, hits give high values
# Outline: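 Cells of a genetically altered yeast strain, deficient in DNA damage repair, were treated with compound. Their growth was then compared with that of vehicle-treated cultures to give inhibition.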
# [15] = NCI Yeast Anticancer Drug Screen. Data for the rad18 strain (AID 177); conditions: S. cerevisiae rad18 mutant growth inhibition, hits give high values
# Outline: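 Compounds are applied to a repair-deficient yeast strain, and growth is compared with that of vehicle-treated cultures to give percent inhibition.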
# [16] = at 5.0 µM (retest, dose inferred, filed as 0.5)
# [17] = at 50.0 µM (retest, dose inferred, filed as 5.0)
compound,measurement,setting,value
CCCCCCCCCCCC1=C(O)C(=O)C=C(O)C1=O,growth inhibition,[1]; at 1.2 µM,-7%
same,growth inhibition,[1]; at 3.7 µM,-2%
same,growth inhibition,[1]; at 11.0 µM,68%
same,growth inhibition,[1]; at 33.0 µM,88% (active)
same,growth inhibition,[1]; at 100.0 µM,94% (active)
same,growth inhibition,[2]; at 1.2 µM,-4%
same,growth inhibition,[2]; at 3.7 µM,-7%
same,growth inhibition,[2]; at 11.0 µM,64%
same,growth inhibition,[2]; at 33.0 µM,94% (active)
same,growth inhibition,[2]; at 100.0 µM,91% (active)
same,growth inhibition,[3]; at 1.2 µM,-3%
same,growth inhibition,[3]; at 3.7 µM,-5%
same,growth inhibition,[3]; at 11.0 µM,22%
same,growth inhibition,[3]; at 33.0 µM,89% (active)
same,growth inhibition,[3]; at 100.0 µM,91% (active)
same,growth inhibition,[4]; at 1.2 µM,-15%
same,growth inhibition,[4]; at 3.7 µM,-15%
same,growth inhibition,[4]; [16],32%
same,growth inhibition,[4]; at 11.0 µM,36%
same,growth inhibition,[4]; at 33.0 µM,94% (active)
same,growth inhibition,[4]; [17],79% (active)
same,growth inhibition,[4]; at 50.0 µM,46.5%
same,growth inhibition,[4]; at 100.0 µM,93% (active)
same,growth inhibition,[5]; at 1.2 µM,-7%
same,growth inhibition,[5]; at 3.7 µM,-4%
same,growth inhibition,[5]; [16],9%
same,growth inhibition,[5]; at 11.0 µM,63%
same,growth inhibition,[5]; at 33.0 µM,94% (active)
same,growth inhibition,[5]; [17],90% (active)
same,growth inhibition,[5]; at 50.0 µM,37.9%
same,growth inhibition,[5]; at 100.0 µM,95% (active)
same,growth inhibition,[6]; at 1.2 µM,2%
same,growth inhibition,[6]; at 3.7 µM,0%
same,growth inhibition,[6]; at 11.0 µM,80% (active)
same,growth inhibition,[6]; at 33.0 µM,96% (active)
same,growth inhibition,[6]; at 100.0 µM,80% (active)
same,growth inhibition,[7]; [16],30%
same,growth inhibition,[7]; [17],85% (active)
same,growth inhibition,[7]; at 50.0 µM,46.9%
same,growth inhibition,[8]; at 1.2 µM,-7%
same,growth inhibition,[8]; at 3.7 µM,-17%
same,growth inhibition,[8]; at 11.0 µM,63%
same,growth inhibition,[8]; at 33.0 µM,93% (active)
same,growth inhibition,[8]; at 100.0 µM,91% (active)
same,growth inhibition,[9]; [16],-11%
same,growth inhibition,[9]; [17],88% (active)
same,growth inhibition,[9]; at 50.0 µM,35.9%
same,growth inhibition,[10]; at 1.2 µM,-10%
same,growth inhibition,[10]; at 3.7 µM,-4%
same,growth inhibition,[10]; [16],81% (active)
same,growth inhibition,[10]; at 11.0 µM,54%
same,growth inhibition,[10]; at 33.0 µM,96% (active)
same,growth inhibition,[10]; [17],89% (active)
same,growth inhibition,[10]; at 50.0 µM,57%
same,growth inhibition,[10]; at 100.0 µM,95% (active)
same,growth inhibition,[11]; at 1.2 µM,3%
same,growth inhibition,[11]; at 3.7 µM,8%
same,growth inhibition,[11]; at 11.0 µM,79% (active)
same,growth inhibition,[11]; at 33.0 µM,96% (active)
same,growth inhibition,[11]; at 100.0 µM,81% (active)
same,growth inhibition,[12]; at 1.2 µM,-12%
same,growth inhibition,[12]; at 3.7 µM,-9%
same,growth inhibition,[12]; at 11.0 µM,37%
same,growth inhibition,[12]; at 33.0 µM,93% (active)
same,growth inhibition,[12]; at 100.0 µM,91% (active)
same,growth inhibition,[13]; at 1.2 µM,-19%
same,growth inhibition,[13]; at 3.7 µM,-11%
same,growth inhibition,[13]; at 11.0 µM,46%
same,growth inhibition,[13]; at 33.0 µM,95% (active)
same,growth inhibition,[13]; at 100.0 µM,89% (active)
same,growth inhibition,[14]; [16],41%
same,growth inhibition,[14]; [17],90% (active)
same,growth inhibition,[14]; at 50.0 µM,72.3% (active)
same,growth inhibition,[15]; at 1.2 µM,-9%
same,growth inhibition,[15]; at 3.7 µM,-6%
same,growth inhibition,[15]; at 11.0 µM,64%
same,growth inhibition,[15]; at 33.0 µM,95% (active)
same,growth inhibition,[15]; at 100.0 µM,92% (active)
